The record followed here is PMC4336329 (PLoS ONE, 2015).

The whole screen tested about 310,000 compounds, of which about 14,000 (4.5%) showed an effect of 50% or more. Effects have a minus sign here. The sample as a whole holds a higher share of strong results than the screen did.
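Further: peak tail current of the secondary pulse compared with the same well before compound.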

For the assay, the target named is human ether-à-go-go-related gene (hERG) potassium channel (human, UniProt Q12809). The assay can be described thus: primary screen, population patch clamp on CHO cells stably expressing hERG; higher = less effect of the substance.
Sequence of human ether-à-go-go-related gene (hERG) potassium channel (Q12809 whole entry, looked up): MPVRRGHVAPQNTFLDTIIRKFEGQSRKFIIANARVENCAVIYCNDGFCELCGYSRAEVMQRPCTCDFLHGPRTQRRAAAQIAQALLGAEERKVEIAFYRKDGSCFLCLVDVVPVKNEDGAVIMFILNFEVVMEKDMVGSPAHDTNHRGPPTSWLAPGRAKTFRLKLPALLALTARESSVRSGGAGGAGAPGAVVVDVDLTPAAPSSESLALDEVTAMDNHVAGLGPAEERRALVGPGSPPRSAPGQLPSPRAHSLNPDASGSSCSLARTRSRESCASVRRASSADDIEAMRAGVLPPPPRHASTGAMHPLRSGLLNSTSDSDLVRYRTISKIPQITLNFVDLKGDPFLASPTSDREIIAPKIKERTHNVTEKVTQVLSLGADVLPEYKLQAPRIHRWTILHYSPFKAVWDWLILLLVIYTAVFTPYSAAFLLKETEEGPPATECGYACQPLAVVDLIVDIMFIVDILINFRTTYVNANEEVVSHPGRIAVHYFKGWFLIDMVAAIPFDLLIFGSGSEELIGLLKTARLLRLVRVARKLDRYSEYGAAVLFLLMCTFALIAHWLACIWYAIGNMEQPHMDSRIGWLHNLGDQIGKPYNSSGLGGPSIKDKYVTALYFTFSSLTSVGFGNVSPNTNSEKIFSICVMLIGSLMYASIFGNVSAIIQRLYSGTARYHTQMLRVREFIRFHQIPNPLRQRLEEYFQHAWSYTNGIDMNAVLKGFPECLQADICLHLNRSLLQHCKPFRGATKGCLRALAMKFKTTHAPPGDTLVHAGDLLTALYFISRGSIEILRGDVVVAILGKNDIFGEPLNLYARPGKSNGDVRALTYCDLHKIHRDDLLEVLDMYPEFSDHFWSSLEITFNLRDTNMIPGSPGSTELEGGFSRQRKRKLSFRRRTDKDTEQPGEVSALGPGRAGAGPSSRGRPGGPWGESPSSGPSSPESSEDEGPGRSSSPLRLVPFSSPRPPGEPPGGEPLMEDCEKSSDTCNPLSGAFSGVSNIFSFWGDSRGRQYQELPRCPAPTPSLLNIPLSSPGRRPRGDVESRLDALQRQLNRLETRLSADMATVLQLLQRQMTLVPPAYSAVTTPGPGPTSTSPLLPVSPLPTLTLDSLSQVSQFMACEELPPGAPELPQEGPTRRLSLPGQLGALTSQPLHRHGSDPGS
`CCC(=O)Oc1ccc(C/C(=N\O)c2ccc(O)cc2O)o1`: the “hERG current change (%, negative = inhibition) at 10uM” value is given as -8.07%.
Consider `Cl.c1ccc(CCNCc2cccnc2)cc1`, for which the “hERG current change (%, negative = inhibition) at 10uM” value is -0.175%.
For `Cc1ccc(C)c(SCC(=O)Nc2nnc(-c3ccccc3)o2)c1`, the “hERG current change (%, negative = inhibition) at 10uM” value was 14.1%.
The value for `CCCCCC1CC(/C(C)=N/NC(N)=O)OC1=O` (stereo not drawn) was -7.05%; that for `COc1cccc(CN(C)C(=O)CCN(c2ccccc2)S(=O)(=O)c2ccc(C)cc2)c1OC` was -30.4%; that for `Cc1ccc(CNC(=O)C2C3C=CC(C3)C2C(=O)O)cc1` (stereo not drawn) was -3.26%.
The value for `O=[N+]([O-])c1ccccc1S(=O)(=O)N1CCN(Cc2ccccc2)CC1` was -34.6%.
With `CC(=O)N1CCC(C(=O)N2CCN(S(=O)(=O)c3ccc(F)cc3)CC2)CC1`, the “hERG current change (%, negative = inhibition) at 10uM” value is recorded as -1.33%.
As for `O=C(NCc1ccc(F)cc1)c1cc(-c2ccncc2)nc2ccccc12`, the figure is -64.7%; as for `CCCC(=O)Nc1nnc(SCC(=O)NCc2cccs2)s1`, 8.39%.
The value for `Cc1ccccc1CSc1nnc(-c2cnccn2)n1C` was 7.84%.
Turning to `CC(=O)N1CCN(c2ccc(NC(=O)c3ccccc3C)cc2)CC1`, the “hERG current change (%, negative = inhibition) at 10uM” value was -0.597%.
For the compound `Cc1ccc2oc(=O)c3cc(C(=O)NCCCN4C(C)CCCC4C)sc3c2c1` (stereo not drawn), the “hERG current change (%, negative = inhibition) at 10uM” value is listed as -61.6%.
Consider `Cc1ccc(NC(=O)C2CC(=O)Nc3nncn32)cc1` (stereo not drawn), for which the “hERG current change (%, negative = inhibition) at 10uM” value was 14.4%.
The value for `CC(=O)c1c(C)[nH]c(C(=O)COc2cc(C)ccc2C(C)C)c1C` was 14.1%; that for `CSc1cccc(N2CC(C(=O)NCCC3=CCCCC3)CC2=O)c1` (stereo not drawn) was 14.1%; that for `O=C(c1ccc(Cl)cc1)C1CCCN(Cc2ccc3c(c2)OCCO3)C1` (stereo not drawn) was -73.5%.
Turning to `Cc1nc(NCCCN2CCOCC2)c2oc3ccccc3c2n1.Cl`, the “hERG current change (%, negative = inhibition) at 10uM” value is given as -15.5%.
For the compound `O=C(/C(C=Nc1ccc(F)cc1)=C(/O)c1ccco1)C(F)(F)F`, the “hERG current change (%, negative = inhibition) at 10uM” value was -26.7%.
Consider `Cc1cccc(CS(=O)(=O)Cc2ccc(C(=O)NCCc3ccccc3)o2)c1`, for which the “hERG current change (%, negative = inhibition) at 10uM” value was -38.8%.
As for `CCOC(=O)C1CCN(S(=O)(=O)c2ccc3[nH]c(=O)ccc3c2)CC1`, the “hERG current change (%, negative = inhibition) at 10uM” value worked out at -45.3%.
For the compound `CC(NC(=O)C[n+]1cccc(Br)c1)c1ccccc1.[Cl-]` (stereo not drawn), the “hERG current change (%, negative = inhibition) at 10uM” value is 17.6%.
Turning to `CCN(C(=O)CN1CCN(S(=O)(=O)c2ccccc2C(F)(F)F)CC1)c1c(N)n(Cc2ccccc2)c(=O)[nH]c1=O`, the “hERG current change (%, negative = inhibition) at 10uM” value is on record as 13.6%.
Regarding `O=C(CN1CCC(n2nnc3cc(F)ccc32)CC1)NC1CC1`, the “hERG current change (%, negative = inhibition) at 10uM” value was -4.99%.
For the compound `OC(c1ccccc1)(c1ccc(Cl)cc1)C1CN2CCC1CC2` (stereo not drawn), the “hERG current change (%, negative = inhibition) at 10uM” value was -56%.
As for `O=C(O)C(=O)O.O=[N+]([O-])c1cccc(CN2CCN(Cc3ccco3)CC2)c1`, the figure is -4.34%; as for `COC(=O)C1=CO[C@@H](C)[C@H]2CN3CCc4c([nH]c5ccccc45)[C@@H]3C[C@H]12.Cl`, -20.2%; as for `COc1ccc2nc(NC(=O)C3COc4ccccc4O3)sc2c1` (stereo not drawn), 0.282%.
Take `Cc1ccc(NC(=O)/C=C/c2ccc3c(c2)OCO3)cc1S(=O)(=O)N1CCOCC1`: the “hERG current change (%, negative = inhibition) at 10uM” value is on record as -13%.
For `COc1ccccc1NC(=O)Nc1nc(CC(=O)Nc2ccc(F)cc2)cs1`, the “hERG current change (%, negative = inhibition) at 10uM” value was -1.25%.
`CCOc1ccc(Br)cc1C(=O)N/N=C/c1cccnc1`: the “hERG current change (%, negative = inhibition) at 10uM” value is listed as 1.64%.
On to `CCCn1ncc(CN2CCN(CCc3ccccc3)C(CCO)C2)c1C` (stereo not drawn), for which the “hERG current change (%, negative = inhibition) at 10uM” value is listed as -46.9%.
Take `CCOC(=O)c1nc2cc3n(c(C)c-2c1C)C(C)C(CC)=C3C.Cl` (stereo not drawn): the “hERG current change (%, negative = inhibition) at 10uM” value is recorded as -66.7%.
Take `Cc1c(N)cccc1-n1cccc1`: the “hERG current change (%, negative = inhibition) at 10uM” value was 16.2%.
For the compound `Cc1ccc2c(CC(=O)NCC3(N4CCOCC4)CCCCC3)coc2c1C`, the “hERG current change (%, negative = inhibition) at 10uM” value is given as -25.5%.
As for `O=[N+]([O-])c1ccc(CNc2cccc(F)c2)s1`, the “hERG current change (%, negative = inhibition) at 10uM” value is listed as -32.3%.
Take `COCCNC(=O)CSc1nc2cc(OC)c(OC)cc2c(=O)n1Cc1ccco1`: the “hERG current change (%, negative = inhibition) at 10uM” value is on record as -61.2%.
For the compound `COc1ccc(N2CCN(CC(=O)c3c[nH]c4ccccc34)CC2)cc1`, the “hERG current change (%, negative = inhibition) at 10uM” value came out at 8.09%.
`CCOc1ccc(NC(=S)N2CCCN(Cc3cc(C)ccc3C)C2)cc1`: the “hERG current change (%, negative = inhibition) at 10uM” value is given as -57.8%.
Turning to `CCN1CCN(c2ncc(C(=O)Nc3cc(Cl)ccc3OC)c3ccccc23)CC1`, the “hERG current change (%, negative = inhibition) at 10uM” value is -61.5%.
The value for `CCC(C)[C@H]1CNC(=O)C(=O)N1CCCc1cc(OC)c(OC)c(OC)c1` (stereo partly drawn) was 9.16%.
The value for `COc1ccccc1CCC(=O)Nc1ncc(C)s1` was 16.3%; that for `Cc1cc(CNC(=O)CCc2nnc(CCCCc3ccccc3)o2)nn1C` was 38.1%.
As for `Cc1ccc(NC(=O)C/C(N)=N/OC(=O)Nc2ccc(C)c(Cl)c2)cc1`, the “hERG current change (%, negative = inhibition) at 10uM” value was 4.56%.
For `c1csc(Cn2c(-c3cccs3)nc3ccccc32)c1`, the “hERG current change (%, negative = inhibition) at 10uM” value was -68.6%.
As for `CN1C(=O)C(=Cc2coc3ccccc3c2=O)C(=O)N(C)C1=O`, the figure is 2.32%; as for `Cc1sc2ncnc(N3CCN(Cc4ccccc4)CC3)c2c1-c1ccccc1`, -34.8%; as for `O=[N+]([O-])c1ccc(-c2c(-c3ccccc3)ncc3cc(F)ccc23)cc1`, 1.58%.
